HT1080 IDH1KD tx = HT-1080 IDH1 knockdown cell toxicity (counter line); Potency, µM (highest dose often 46.1 µM), inactives show top-dose activity, negative = toxicity, hits mostly cytotoxic; HT-1080 IDH1 knockdown viability, ATP luminescence, 48 h; actives 2% (n = 360,000); AID 686971;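 note: potency is the fitted concentration of half-maximal effect; 0% = DMSO wells and -100% = cell-free medium wells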
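HT-1080-IDH1KD cells (IDH1 knocked down), 750/well in RPMI with 5% FBS, treated with compound 48 h at 37 degrees C. Viability by CellTiter-Glo luminescence, normalised to DMSO and no-cell wells; concentration-response curves classed.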
12-LOX inh = blocks human arachidonate 12S-lipoxygenase; actives 1.1% (n = 580,000); purified 12hLO, xylenol orange hydroperoxide absorbance; Potency, µM (doses to about 108 µM), for the others: at the highest dose activity change, negative = inhibition, most hits filed as inhibitors; note: potency is the fitted concentration of half-maximal effect
Target sequence (P18054 whole entry, looked up): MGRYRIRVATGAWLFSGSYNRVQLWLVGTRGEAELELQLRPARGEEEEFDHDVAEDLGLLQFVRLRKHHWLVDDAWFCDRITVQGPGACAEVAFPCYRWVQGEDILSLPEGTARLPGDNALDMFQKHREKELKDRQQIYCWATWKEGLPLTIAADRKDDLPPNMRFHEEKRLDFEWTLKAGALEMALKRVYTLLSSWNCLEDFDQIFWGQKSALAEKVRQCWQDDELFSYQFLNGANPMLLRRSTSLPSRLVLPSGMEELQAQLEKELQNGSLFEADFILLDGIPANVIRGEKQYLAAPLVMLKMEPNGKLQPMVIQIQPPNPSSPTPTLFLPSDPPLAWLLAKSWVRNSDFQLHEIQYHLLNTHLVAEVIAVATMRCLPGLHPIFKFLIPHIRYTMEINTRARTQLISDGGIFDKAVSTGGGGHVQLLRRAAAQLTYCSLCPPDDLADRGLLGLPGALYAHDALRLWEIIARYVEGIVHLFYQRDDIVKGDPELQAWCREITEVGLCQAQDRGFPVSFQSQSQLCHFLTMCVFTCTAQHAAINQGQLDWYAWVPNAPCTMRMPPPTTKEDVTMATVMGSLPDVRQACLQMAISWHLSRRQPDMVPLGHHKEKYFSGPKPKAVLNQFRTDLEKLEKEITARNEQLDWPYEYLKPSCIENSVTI
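Purified human 12hLO at 150 nM in 25 mM Hepes, 0.01% Triton X-100, pH 7.0, preincubated 15 min at room temperature with compound. Reaction started with 40 uM arachidonic acid, 30 min at room temperature. Hydroperoxide measured by Fe-xylenol orange, 573/405 nm absorbance ratio.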
IL-1B inflam inh = inflammasome signaling inhibition, IL-1 beta readout; THP-1 LPS/ATP IL-1B secretion, AlphaLISA, 16 h; active compounds read low; activity change, % at 57.5 µM; actives 4.7% (n = 360,000); AID 743279; in the data active = activity change below about -50%; inconclusive = mostly about -30% to -49%
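Secreted IL-1B measured by AlphaLISA bead assay after 16 h compound exposure of THP-1 cells; compounds (final up to 57.5 uM) added 1 h before LPS (250 ng/mL) and ATP (1.25 mM) stimulation; lower signal means less secretion.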
DT40 TDP1 no CPT = qHTS for Inhibitors of human tyrosyl-DNA phosphodiesterase 1 (TDP1): qHTS in cells in absence of CPT. DT40 Tdp1-/- hTDP1 cells, no CPT, ATP luminescence, 48 h. Potency, µM (titrated, usually from 46.2 µM), for the others: at the top dose activity change, negative = growth inhibition, most hits filed as inhibitors. actives 15% (n = 420,000); note: potency is the fitted concentration of half-maximal effect; nearly all actives have a fitted effect of over 55% in size
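Readout: luminescence from CellTiter-Glo after 30 min in the dark at RT. Cells: DT40 Tdp1-/- with stable hTDP1, 400/well. Exposure: compounds alone, ≥48 hr, 37 °C.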
DT40 TDP1 CPT = growth inhibition of DT40 Tdp1-/-;hTDP1 cells with camptothecin (screen for TDP1 inhibitors). chicken DT40 Tdp1-/-;hTDP1 cells + 20 nM CPT, ATP luminescence, 48 h. Potency, µM (top dose mostly 46.2 µM), for inactives: at the highest dose activity change, negative = growth inhibition, most hits filed as inhibitors. actives 12% (n = 420,000); note: potency is the fitted concentration of half-maximal effect; nearly all actives have a fitted effect of over 55% in size
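Cell growth measured by CellTiter-Glo luminescence after a minimum 48 h, 37 C compound exposure with 20 nM CPT in Tdp1-knockout DT40 cells stably expressing hTDP1, seeded 400/well; qHTS titration format.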
HT1080-NT tox = kills 2HG-producing HT-1080-NT fibrosarcoma cells | HT-1080-NT fibrosarcoma viability, CellTiter-Glo ATP luminescence, 48 h | Potency, µM (doses to about 46.1 µM), for the others: at the highest dose activity, negative = less viability, most hits filed as cytotoxic | actives 1.6% (n = 360,000) | AID 686970;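 note: NT is the 2HG producing partner of a matched IDH1 knockdown line; potency is the fitted concentration of half-maximal effect; 0% = DMSO-treated cells and -100% = media-only wells without cells; nearly all actives have a fitted effect of over 55% in size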
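HT-1080-NT fibrosarcoma cells (2HG-overproducing), 750 cells/well in RPMI with 5% FBS, dosed after 2 h and incubated 48 h at 37C. CellTiter-Glo luminescence normalized to DMSO and no-cell wells; concentration-response curves fitted and classed.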
* marks the source's active call; other numbers are inactive results; i = inactive; ? = inconclusive; . = no result given; ! = not confirmed by another sample; [ ] = another dose, or the depositor's remark. Shown is part of a subset that was picked to be rich in hits. Unless noted, calls come from the whole dose curve; as a rule, active = well fitted curve in the direction sought with a large enough effect; inconclusive = small, poorly fitted or top-dose-only effect, or another doubt; inactive = no such curve, though single readings can be large; an effect the other way counts as inactive or inconclusive. Unless noted, % is set by controls: 0 for no effect and ±100 for the full control effect.

SMILES | HT1080 IDH1KD tx | 12-LOX inh | IL-1B inflam inh | DT40 TDP1 no CPT | DT40 TDP1 CPT | HT1080-NT tox
O=C(Cc1ccsc1)Nc1ccc2c(c1)CCC(=O)N2 | . | 2% | . | . | . | .
CCN(CC)C(=O)c1ccccc1NC(=O)c1cccc(S(=O)(=O)N(CC)CC)c1 | 0% | -12% | -16 | -10% | -16% | -4%
Cc1ccc(S(=O)(=O)/N=C2\C=C(Nc3cccc(C(=O)O)c3)C(=O)c3ccccc32)cc1 | 21µM* | -17% | -93* | ? | ? | 23µM*
CCCCOC(=O)c1ccc(NC(=O)C(=O)NCc2ccncc2)cc1 | -20% | -1% | 24 | 23µM* | 23µM* | -19%
Cc1occc1C(=O)NC1CCc2nn(C)c(=O)n2CC1 (stereo not given) | . | 80% | . | . | . | .
C/C(=N/Nc1ccc(C(=O)O)cc1)c1ccc2c(c1)Nc1ccccc1S2 | -21% | 28µM* | 19 | -1% | -8% | -9%
Cn1c(N2CCN(C(=O)Nc3ccc(C(F)(F)F)cc3)CC2)nc2ccccc21 | -18% | -2% | -13 | 21µM* | 18µM* | -5%
Cc1cc(C(C)(C)C)ccc1OC(=O)c1ccc(CS(C)(=O)=O)cc1 | . | 3% | . | . | . | .
COc1cc(C2C(=O)N(C3CCCCCC3)CC(=O)N2CCc2ccccc2)ccc1OC(C)C (stereo not given) | . | -18% | . | 13µM* | 16µM* | .
CCOc1ccc(NC(=O)c2cc(S(=O)(=O)N3CCOCC3)ccc2F)cc1 | . | ? | . | ? | -5% | .
O=C1CCCCCN1CCC(=O)N1CCCC(Nc2ccc(F)cc2)C1 (stereo not given) | . | 39% | . | . | . | .
COc1ccccc1N1CCc2c(C)nc3c(OC)cccc3c21 | ? | . | -72* | 4.1µM* | 5.8µM* | ?
O=C(O)CCCCCN1C(=O)/C(=C/c2cn(-c3ccccc3)nc2-c2cccs2)SC1=S | ? | ? | -21 | 15µM* | -40% | ?
CCOc1cc(CNC(=O)c2ccc(NC(=O)c3nsc4ccccc34)cc2)ccc1OC | . | -18% | . | ? | ? | .
COCc1c(C(=O)NC2=NCCS2)oc2ccccc12 | . | 3% | . | . | . | .
COc1ccccc1Oc1ccc(S(=O)(=O)N2CCOCC2)cc1S(=O)(=O)N1CCOCC1 | 0% | -1% | -17 | -21% | 8% | 2%
CCN(CC)c1ccc(NC(=O)COc2ccccc2C)cc1S(=O)(=O)Nc1ccccc1OC | 16% | ? | 11 | 15µM* | ? | 18%
CCc1nnc(NC(=O)Cc2ccc(OC)c(OC)c2)s1 | 1% | 7% | 6 | 8% | 0% | 3%
N=C(N)c1ccc(OCc2ccncc2)cc1 | . | 8.9µM* | . | . | . | .
Cc1cccnc1Nc1nc(-c2ccc(O)c(O)c2)cs1 | -22% | 2.8µM* | 0 | 3.7µM* | 3.3µM* | -29%
Cc1cc(C)cc(NC(=O)c2cccc3c2C(=O)N(C2CCCCC2)C3)c1 | 0% | -18% | 29 | 29% | -2% | 16%
O=c1c2c3c(sc2nc(NCCO)n1-c1ccccc1)CCCC3 | ? | 0% | 9 | 12µM* | 6.5µM* | ?
CCn1c2c(c(=O)n3ncc(C(=O)Nc4cccc(Cl)c4C)c13)CN(Cc1ccc(OC)cc1)CC2 | . | ? | . | ? | 21µM* | .
COc1ccc2cc(C(c3nnnn3CC3CCCO3)N3CCOCC3)c(=O)[nH]c2c1 (stereo not given) | 2% | -27% | 4 | -16% | -7% | -2%
CC(=O)N/C(=C/c1ccccc1)c1sc2ccccc2[n+]1CCCCI | . | . | . | 11µM* | 20µM* | .
SMILES | HT1080 IDH1KD tx | 12-LOX inh | IL-1B inflam inh | DT40 TDP1 no CPT | DT40 TDP1 CPT | HT1080-NT tox
CC(C)CC(=O)Nc1c(C(=O)N2CCN(c3ccccc3)CC2)oc2ccccc12 | . | -4% | . | 21µM* | 15µM* | .
Cc1onc(-c2ccccc2)c1C(=O)NC(=S)NNC(=O)c1ccc(O)cc1 | ? | ? | 61 | 13µM* | ? | -15%
CSCc1noc(CNC(=O)c2cn(CCN)nn2)n1 | . | 22% | . | . | . | .
O=c1cc(-c2ccccc2Cl)oc2c(NS(=O)(=O)c3ccccc3OC(F)(F)F)ccc(O)c12 | -29% | ? | -10 | ? | 21µM* | ?
COc1ccc(Cc2c(C3CCCCC3)nc3c(C)cc(Br)cn23)c(C)c1 | ? | ? | 6 | 2.6µM* | 2.6µM* | ?
C#CCOCCOCCOCCNc1nc(N2CCN(C(=O)Cn3cc(CCCN=C(N)N)nn3)CC2)nc(N2CCN(C(=O)[C@H]([C@@H](C)CC)n3cc(CCCCN)nn3)CC2)n1 | 11% | 1% | -7 | -6% | -27% | 7%
Cc1ccc2c(c1)c1c(n2CC(O)CN2CCCCCC2)CCCC1 (stereo not given) | ? | -4% | -74* | 15µM* | ? | ?
CC(C)=CCN1CCC(n2nccc2NC(=O)c2ccccc2Cl)CC1 | -6% | 2% | ? | 21µM* | -26% | -1%
N#CC(=C1Nc2ccccc2S1)c1ccnc(OCc2ccc(CN3CCOCC3)cc2)n1 | . | -6%[57.4 µM] | . | . | . | .
CCCc1c(-c2cccc(F)c2)ncn1CCc1ccccc1OC | ? | -21% | -78* | 15µM* | ? | ?
CN1CCC[C@H]1CCNc1ccc2c(=O)c3ccccc3n(C)c2c1 | -2% | 11% | -72* | ? | ? | -4%
C[C@H](CO)NC(=O)[C@H](C)[C@H]1C[C@]1(C)[C@H](NC(=O)OCc1ccccc1)c1ccccc1 | 13% | 11% | -1 | ? | ? | 19%
CCSc1ncc(CO)c(N)n1 | 14% | 0% | 24 | 12% | 13% | -5%
C[C@@H]1CN(Cc2ccc3c(c2)CN(C(=O)CN2CCOc4ccccc4C2)CCO3)C[C@H](C)O1 | . | 15% | . | -23% | -4%[9.04 µM] | .
CCOC(=O)c1cc(-c2ccccc2)n(CC(=O)Nc2ccc(OC)cc2)c1C | -8% | 8% | -9 | ? | -29% | -9%
C=CCNCCOCCOc1ccc(Cl)cc1C(C)(C)C | -14% | ? | -53* | 26µM* | 18µM* | -2%
CSc1ccc(Cl)c(C(=O)Nc2cc(C)cc(C)c2)c1 | . | -17% | . | . | . | .

Source: PubChem
